According to PubChem BioAssay (NCATS):
Inconclusive results are not listed. Activity calls are given as the source filed them. Calls come from the whole dose curve; as a rule, active = well fitted inhibition curve with a large enough effect; inconclusive = small, poorly fitted or top-dose-only effect; inactive = flat fitted curve, though single readings scatter.
% is set by controls: 0 for no effect and ±100 for the full control effect.

The compounds below were run against Glutathione peroxidase 1 (Homo sapiens) (UniProt P07203) (assay: Primary qHTS Assay for Inhibitors of Recombinant Selenoprotein Glutathione Peroxidase 1 (GPX1) (AID 1845191; note: nearly all actives have a fitted effect of over 65% in size)). Conditions: recombinant GPX1, GR-coupled NADPH fluorescence, 15 min; series mostly up to 48.8 µM; activity, negative = inhibition: at the top concentration.
Sequence of Glutathione peroxidase 1 (Homo sapiens) (P07203 whole entry, looked up): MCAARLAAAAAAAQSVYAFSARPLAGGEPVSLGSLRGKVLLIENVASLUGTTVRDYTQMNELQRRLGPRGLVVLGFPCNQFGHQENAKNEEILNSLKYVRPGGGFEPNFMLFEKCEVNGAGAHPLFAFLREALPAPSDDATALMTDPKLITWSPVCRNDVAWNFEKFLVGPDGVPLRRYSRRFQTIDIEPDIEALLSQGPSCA
Method in brief: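 GR-coupled assay: compounds preincubated 30 min at room temperature with GPX1, then reaction started with CHP; final 10 nM GPX1, 1 mM GSH, 0.5 mM CHP, 0.5 mM NADPH, 100 nM GR, 0.01% BSA, pH 7.5 Tris buffer. NADPH fluorescence (340/450 nm) read at 0 and 15 min.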
In the case of `COC(=O)C[C@H]1[C@]2(C)C3=C(C)[C@H](c4ccoc4)C[C@H]3O[C@@H]2[C@H](O)C2[C@](C)(C(=O)OC)C=CC(=O)[C@@]21C` (stereo partly specified), the “outcome” value was “inactive [at 27.7 µM]”.
For `CCCOc1ccc(CCc2nc3cc(-c4c(C)noc4C)ccc3n2CCN2CCOCC2)cc1`, the “outcome” value was “inactive”.
`Cn1c(CO)c(-c2ccccc2)c2cc([N+](=O)[O-])ccc21` was tested, and the “activity, negative = inhibition” value was -19.6% (inactive).
`CC(C)=C[C@@H]1[C@H](CO[C@@H]2O[C@H](CO)[C@@H](O)[C@H](O)[C@H]2O)C1(C)C` was tested, and the “activity, negative = inhibition” value was -13.2% [at 27.7 µM] (inactive).
With `Cc1cc(C)c2c(c1)C(N(Cc1cc(C(F)(F)F)cc(C(F)(F)F)c1)c1nnn(C)n1)CCCN2CC1CCC(C(=O)O)CC1` (stereo unspecified) the “activity, negative = inhibition” value was -19.4% (inactive).
In the case of `CCOc1ccc(-n2c(C(C)N(Cc3cccnc3)C(=O)Cc3ccc(F)c(C(F)(F)F)c3)nc3ncccc3c2=O)cc1` (stereo unspecified), the “outcome” value was “inactive”.
In the case of `COc1ccc(NC(=O)c2ccc(-c3ccc(-c4nnc(C)o4)cc3C)cc2)cc1N1CCN(C)CC1`, the “outcome” value was “inactive”.
`CN1CCN(c2ccc(OC(F)(F)F)c(Nc3ncc4c(n3)-c3c(c(C(N)=O)nn3CCO)CC4)c2)CC1` was tested, and the Potency was “inactive”.
With `CC(C)=CCC[C@](C)(O[C@@H]1O[C@H](CO[C@@H]2OC[C@@H](O)[C@H](O)[C@H]2O)[C@@H](O)[C@H](O)[C@H]1O)[C@H]1CC[C@]2(C)[C@@H]1[C@H](O)C[C@@H]1[C@@]3(C)CC[C@H](O[C@@H]4O[C@H](CO)[C@@H](O)[C@H](O)[C@H]4O)C(C)(C)[C@@H]3CC[C@]12C` the “activity, negative = inhibition” value was -9.81% [at 27.7 µM] (inactive).
With `OC1C=C2C3CN(Cc4cc5c(cc43)OCO5)C2CC1O` (stereo unspecified) the “activity, negative = inhibition” value was -5.25% (inactive).
With `C=C1CC(=O)C2OC2(C)CC2OC(=O)C(=C)C2C(O)C1OC(=O)/C(C)=C\C` (stereo unspecified) the “outcome” value was “inactive [at 27.7 µM]”.
